# Results published in PubChem BioAssay (NCI).
# Several values for one entry are separate records, joined by “and”; a condition that tells them apart may be missing. Identical values can stand only once. The panel holds about 83,000 compounds, 20% with a hit somewhere; the sample as a whole holds those more often.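 How to read the values: 0–100, growth inhibition (40 = 60% inhibited); 0, no net growth; -100 to 0, cell death (-40 = 40% of starting cells died; -100 = all dead).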 Activity calls are given as the source filed them. Rule for the calls: active = growth percent below 10; inactive = the rest.
# Columns and labels:
# Experiment in all cases: NCI-60 one-dose screen, 48 h (100 = growth as untreated, 0 = no growth, -100 = all killed)
# Details in all cases: 10 µM
# DU-145 prostate = tested on: DU-145 prostate
# K-562 leukemia = tested on: K-562 leukemia
# MALME-3M melanoma = tested on: MALME-3M melanoma
# MDA-MB-231 breast = tested on: MDA-MB-231 breast
# RXF 393 renal = tested on: RXF 393 renal
# SF-268 CNS = tested on: SF-268 CNS
# SF-295 CNS = tested on: SF-295 CNS
# SF-539 CNS = tested on: SF-539 CNS
# UACC-257 melanoma = tested on: UACC-257 melanoma
# M14 melanoma = tested on: M14 melanoma
Compound,growth (DU-145 prostate),growth (K-562 leukemia),growth (MALME-3M melanoma),growth (MDA-MB-231 breast),growth (RXF 393 renal),growth (SF-268 CNS),growth (SF-295 CNS),growth (SF-539 CNS),growth (UACC-257 melanoma),growth (M14 melanoma)
[O-][n+]1ccccc1S,32.3% (inactive),31.2% (inactive),110% (inactive),58.7% (inactive),46.9% (inactive),70.7% (inactive),44.4% (inactive),67.6% (inactive),23.9% (inactive),
Oc1c(I)cc(I)cc1I,114% (inactive),98.6% (inactive),121% (inactive),93.7% (inactive),108% (inactive),104% (inactive),110% (inactive),102% (inactive),107% (inactive),
COS(=O)(=O)c1ccccc1,114% (inactive),103% (inactive),111% (inactive),123% (inactive),109% (inactive),95.9% (inactive),109% (inactive),101% (inactive),101% (inactive),
Cc1cc([N+](=O)[O-])c2ccccc2[n+]1[O-],-35.9% (active) and -37% (active),1.04% (active) and -22.1% (active),-20.8% (active) and -41% (active),-17.4% (active) and -36.7% (active),-51.4% (active) and -66.4% (active),-12.7% (active) and -10.4% (active),-21% (active) and -59% (active),-49.2% (active) and -61.6% (active),8.15% (active) and -28% (active),-80.7% (active) and -70.6% (active)
CC(C)(C)OOC(=O)/C=C\C(=O)OOC(C)(C)C,112% (inactive),104% (inactive),141% (inactive),97.5% (inactive),105% (inactive),93.8% (inactive),138% (inactive),93.8% (inactive),99.4% (inactive),
O=C(CBr)Nc1ccc(Cl)cc1,105% (inactive),12.8% (inactive),29.8% (inactive),64.4% (inactive),97.7% (inactive),88.9% (inactive),103% (inactive),105% (inactive),99.7% (inactive),67.2% (inactive)
C/C1=C\[C@H](C)C[C@H](C)OC(=O)C[C@H](c2ccc(O)cc2)NC(=O)[C@@H](Cc2c(Br)[nH]c3ccccc23)N(C)C(=O)[C@H](C)NC(=O)[C@@H](C)C1,-15.6% (active),0.288% (active),-65% (active),-33.2% (active),-49.2% (active),-30.3% (active),-61.2% (active),-36.8% (active),0.643% (active),-71.2% (active)
CC[C@@H](C)[C@@H]1NC(=O)C(NC(=O)C(CC(C)C)N(C)C(=O)C2CCCN2C(=O)C(C)O)C(C)OC(=O)C(Cc2ccc(OC)cc2)N(C)C(=O)C2CCCN2C(=O)C(CC(C)C)NC(=O)C(C)C(=O)C(C(C)C)OC(=O)C[C@H]1O (stereo not given in full),-40.7% (active),-27% (active),-87.2% (active),-55.6% (active),-66.2% (active),-49.4% (active),-31% (active),-70.1% (active),-50.8% (active),-80.1% (active)
COc1cc([N+](=O)[O-])c2ncccc2c1[N+](=O)[O-],98.4% (inactive),29.4% (inactive),114% (inactive),78.2% (inactive),59.4% (inactive),52.6% (inactive),94.3% (inactive),13% (inactive),50.4% (inactive),65.8% (inactive)
COc1ccc2c(ccc3oc([N+](=O)[O-])cc32)c1,0.495% (active),0.428% (active),-55% (active),-20.3% (active),-64.3% (active),-6.08% (active),-0.437% (active),-18.7% (active),-56.9% (active),-40.2% (active)
Cc1cc(C(C)(C)c2ccc(O)c(C)c2)ccc1O,107% (inactive),80.8% (inactive),88.4% (inactive),80.5% (inactive),93.5% (inactive),90.3% (inactive),104% (inactive),92.2% (inactive),81.7% (inactive),106% (inactive)
COc1ccccc1/C=C/[N+](=O)[O-],48.2% (inactive),33.8% (inactive),97.5% (inactive),73% (inactive),1.37% (active),76.1% (inactive),93.9% (inactive),64% (inactive),71.8% (inactive),59.8% (inactive)
COC(C(=O)C(O)C(C)O)C1Cc2cc3cc(OC4CC(OC(C)=O)C(OC5CC(O)C(OC)C(C)O5)C(C)O4)cc(O)c3c(O)c2C(=O)C1OC1CC(OC2CC(OC3CC(C)(O)C(OC(=O)C(C)C)C(C)O3)C(O)C(C)O2)C(O)C(C)O1 (stereo not given),-32.2% (active),-68.4% (active),-89.1% (active),-26.3% (active),-24.6% (active),2.42% (active),-14.4% (active),-78.2% (active),-19.1% (active),
COc1cc(/C=C\[N+](=O)[O-])ccc1O,27.4% (inactive) and 61.2% (inactive),26.5% (inactive) and 48.1% (inactive),50.4% (inactive) and 96.4% (inactive),91.6% (inactive) and 83.6% (inactive),23.2% (inactive) and 56% (inactive),75.5% (inactive) and 87.6% (inactive),110% (inactive) and 104% (inactive),70.5% (inactive) and 83.2% (inactive),61.2% (inactive) and 90.5% (inactive),71.3% (inactive) and 52.1% (inactive)
Cc1ccc(C(=O)C2C(c3ccccc3)N2C2CCCCC2)cc1 (stereo not given),105% (inactive) and 111% (inactive),87.3% (inactive) and 83% (inactive),98.1% (inactive) and 97.9% (inactive),117% (inactive) and 112% (inactive),111% (inactive) and 96.8% (inactive),111% (inactive) and 102% (inactive),106% (inactive),99.9% (inactive) and 103% (inactive),89.9% (inactive) and 98.6% (inactive),93.8% (inactive) and 92.2% (inactive)
O=C(CBr)Nc1ccccc1,102% (inactive),39.4% (inactive),54.7% (inactive),95.3% (inactive),107% (inactive),90.1% (inactive),103% (inactive),106% (inactive),99.5% (inactive),84.4% (inactive)
COc1ccc(/C=C\[N+](=O)[O-])cc1OC,60.5% (inactive) and 59.3% (inactive),69.7% (inactive) and 27.5% (inactive),155% (inactive) and 105% (inactive),91.4% (inactive) and 68.9% (inactive),4.99% (active) and -51.1% (active),73.8% (inactive) and 70.3% (inactive),60.6% (inactive) and 85.3% (inactive),88.1% (inactive) and 59.3% (inactive),33.8% (inactive) and 73% (inactive),75.6% (inactive) and 42.5% (inactive)
C=NCC#N,109% (inactive),91.2% (inactive) and 107% (inactive),95.6% (inactive) and 111% (inactive),100% (inactive) and 112% (inactive),111% (inactive) and 101% (inactive),103% (inactive) and 102% (inactive),98.3% (inactive) and 124% (inactive),88.4% (inactive) and 99.3% (inactive),114% (inactive) and 103% (inactive),94.2% (inactive)
O=C1C=Cc2ccccc2C1=O,45.9% (inactive),38.6% (inactive),52.7% (inactive),67.1% (inactive),46.5% (inactive),87.8% (inactive),94% (inactive),76.7% (inactive),75.9% (inactive),39.4% (inactive)
[Cl][Hg][c]1ccc(Cl)s1,62.5% (inactive),-0.908% (active),-69.8% (active),-47.2% (active),-90% (active),25.2% (inactive),100% (inactive),-3.52% (active),16.4% (inactive),-54.5% (active)
O=[N+]([O-])/C=C/c1ccc([N+](=O)[O-])cc1,-47.5% (active) and 72.1% (inactive),5.65% (active) and 18.5% (inactive),66.7% (inactive) and 54.6% (inactive),66.5% (inactive) and 84.5% (inactive),101% (inactive),25.4% (inactive) and 103% (inactive),76.2% (inactive) and 104% (inactive),-27.5% (active) and 75.7% (inactive),-4.16% (active) and 96.5% (inactive),-29.1% (active) and 66.1% (inactive)
